Laboratory results: PubChem BioAssay
Values joined by “and” are separate entries in the source; they are usually repeats but may differ in a detail not shown here. Equal entries are not always repeated. Active and inactive are the calls of the source. Unless noted, how the calls were made is not given here.

Assays:
[1] = compound effects on lung adenocarcinoma cell viability – A549, calcein-AM fluorescence, 48 h, basal, profiling panel (AID 1162); conditions: higher = more signal; further: test concentration not given here
[2] = compound effects on differentiated 3T3-L1 adipocyte viability – cell-based, 3T3-L1 adipocytes, calcein-AM fluorescence, 48 h, basal, profiling panel (AID 1163); conditions: 3T3-L1 adipocytes viability, higher = more signal; further: test concentration not given here
[3] = compound effects on hepatocellular carcinoma cell viability – HepG2, calcein-AM fluorescence, 48 h, basal, profiling panel (AID 1164); conditions: higher = more signal; further: test concentration not given here
[4] = compound effects on multiple myeloma cell viability – MM1S, calcein-AM fluorescence, 48 h, basal, profiling panel (AID 1165); conditions: higher = more signal; further: test concentration not given here
[5] = calcein-AM signal in unstimulated myeloma cells – cell-based, calcein-AM fluorescence, 48 h, PK04 Diversity Set, profiling panel (AID 1166); conditions: RPMI8226 myeloma viability, higher = more signal;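 further: cells grown under basal conditions without added stimulus; test concentration not given here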
[6] = JC-1 mitochondrial signal, unstimulated HepG2 cells – cell-based, JC-1 fluorescence, 24 h, 100 nL compound, profiling panel (AID 1167); conditions: HepG2 mitochondrial potential, higher = more signal; further: test concentration not given here
[7] = JC-1 mitochondrial signal, unstimulated adipocytes – cell-based, JC-1 fluorescence, 3T3-L1 adipocytes, 24 h, 100 nL compound, profiling panel (AID 1168); conditions: JC-1 mitochondrial fluorescence, higher = more signal, called active from +8 up or from −8 down; further: test concentration not given here
[8] = JC-1 mitochondrial signal, unstimulated myeloma cells – cell-based, JC-1 fluorescence, RPMI8226, 24 h, 100 nL compound, profiling panel (AID 1169); conditions: JC-1 mitochondrial potential fluorescence, higher = more signal; further: test concentration not given here
[9] = JC-1 mitochondrial signal, unstimulated MM1S myeloma – cell-based, JC-1 fluorescence, 24 h, 100 nL compound, profiling panel (AID 1170); conditions: MM1S mitochondrial potential, higher = more signal; further: test concentration not given here
[10] = resazurin metabolic signal in A549 cells – cell-based, resazurin fluorescence, 24 h, PK04 Diversity Set, profiling panel (AID 1171); conditions: A549 viability, higher = more signal, called active from +8 up or from −8 down; further: test concentration not given here
[11] = resazurin metabolic signal in HepG2 cells – cell-based, resazurin fluorescence, 24 h, PK04 Diversity Set, profiling panel (AID 1172); conditions: HepG2 viability, higher = more signal; further: test concentration not given here
[12] = budding yeast growth changes without added modifier – OD600, strain BY4716, 24 h, basal condition, primary screen (AID 1173); conditions: S. cerevisiae BY4716 growth, OD600, 24 h; higher = more signal, called active from +8 up or from −8 down
[13] = viability profiling in MM1S myeloma cells – cell-based, resazurin fluorescence, basal, 24 h, PK04 Diversity Set, profiling panel (AID 1174); conditions: higher = more signal, called active from +8 up or from −8 down; further: test concentration not given here
[14] = molecular target: Dihydroorotate dehydrogenase (quinone), mitochondrial (Plasmodium falciparum (isolate 3D7)) (UniProt Q08210); test: inhibition of P. falciparum DHODH – biochemical, C-terminal His tag, absorbance 600 nm, primary screen (AID 1175); conditions: PfDHODH enzyme, DCIP absorbance 600 nm; higher = more signal, called active from +8 up or from −8 down;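 further: recombinant parasite enzyme with a five histidine tag at its C terminus; test concentration not given here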
[15] = inhibition of PAO1 biofilm formation – strain PAO1, LB-PBS medium, absorbance 600 nm, primary screen (AID 1176); further: test concentration not given here; conditions: P. aeruginosa PAO1 growth/biofilm, A600, 12 h; higher = more signal
[16] = growth modulation of vineyard yeast isolate – strain RM11-1a, OD600, basal, 24 h, primary screen (AID 1177);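 further: cultures grown under basal conditions with no added stressor; test concentration not given here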; conditions: S. cerevisiae RM11-1a growth, OD600, 24 h; higher = more signal, called active from +8 up or from −8 down
[17] = growth of efflux-deficient E. coli DRC39 – strain DRC39, OD650, 24 h, E. coli filamentation inducers, primary screen (AID 1178);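 further: growth measured as culture turbidity by optical density at 650 nm; test concentration not given here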; conditions: E. coli DRC39 acrAB, higher = more signal, called active from +8 up or from −8 down
[18] = growth of efflux-deficient E. coli DRC39 – strain DRC39, OD650, 48 h, E. coli filamentation inducers, primary screen (AID 1179);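 further: screen aims at cell division blockers that make cells filament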; conditions: E. coli DRC39 delta-acrAB growth, higher = more signal, called active from +8 up or from −8 down
[19] = viability profiling in RPMI8226 myeloma cells – cell-based, resazurin fluorescence, basal, 24 h, PK04 Diversity Set, profiling panel (AID 1180); conditions: higher = more signal;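 further: RPMI8826 multiple myeloma cell line at 5000 cells per well; test concentration not given here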
[20] = molecular target: E3 ubiquitin-protein ligase XIAP (Homo sapiens) (UniProt P98170); test: small molecules binding XIAP protein – biophysical, small-molecule microarray, fluorescence 635 nm, primary screen (AID 1181); conditions: higher = more signal;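 further: score merges 667 nm emission and signal to noise over triplicate slides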
E3 ubiquitin-protein ligase XIAP (Homo sapiens), sequence (P98170 whole entry, looked up): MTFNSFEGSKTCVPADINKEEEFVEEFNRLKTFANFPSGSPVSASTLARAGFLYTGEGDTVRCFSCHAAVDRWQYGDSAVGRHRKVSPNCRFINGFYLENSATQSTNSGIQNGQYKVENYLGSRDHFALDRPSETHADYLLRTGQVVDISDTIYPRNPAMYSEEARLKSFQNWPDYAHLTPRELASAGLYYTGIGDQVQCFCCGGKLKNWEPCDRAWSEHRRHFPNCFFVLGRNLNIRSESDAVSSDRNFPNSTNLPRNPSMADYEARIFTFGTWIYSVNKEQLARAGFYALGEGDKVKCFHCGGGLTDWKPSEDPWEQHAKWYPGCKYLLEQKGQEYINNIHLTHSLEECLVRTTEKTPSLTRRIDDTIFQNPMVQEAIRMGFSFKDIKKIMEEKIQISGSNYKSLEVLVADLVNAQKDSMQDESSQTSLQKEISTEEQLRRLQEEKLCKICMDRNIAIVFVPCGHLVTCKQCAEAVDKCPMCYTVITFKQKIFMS

Dihydroorotate dehydrogenase (quinone), mitochondrial (Plasmodium falciparum (isolate 3D7)), sequence (Q08210 whole entry, looked up): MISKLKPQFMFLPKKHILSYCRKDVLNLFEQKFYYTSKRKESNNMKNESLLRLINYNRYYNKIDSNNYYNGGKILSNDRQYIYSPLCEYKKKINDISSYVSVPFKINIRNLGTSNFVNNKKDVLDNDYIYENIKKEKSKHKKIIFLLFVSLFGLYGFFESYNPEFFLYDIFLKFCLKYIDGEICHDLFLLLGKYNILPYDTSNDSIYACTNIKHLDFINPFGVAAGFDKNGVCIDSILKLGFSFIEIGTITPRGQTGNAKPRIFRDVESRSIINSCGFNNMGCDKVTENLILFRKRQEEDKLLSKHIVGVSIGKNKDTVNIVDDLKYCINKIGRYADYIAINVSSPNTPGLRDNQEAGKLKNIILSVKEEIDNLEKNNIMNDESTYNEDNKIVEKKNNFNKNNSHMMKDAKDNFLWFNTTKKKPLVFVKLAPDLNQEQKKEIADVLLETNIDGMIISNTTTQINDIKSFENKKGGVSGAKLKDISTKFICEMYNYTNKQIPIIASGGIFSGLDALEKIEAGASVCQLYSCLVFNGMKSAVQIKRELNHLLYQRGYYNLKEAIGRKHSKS

Row | Structure (SMILES) | z-score [1] | z-score [2] | z-score [3] | z-score [4] | z-score [5] | z-score [6] | z-score [7] | z-score [8] | z-score [9] | z-score [10] | z-score [11] | z-score [12] | z-score [13] | composite z-score [14] | z-score [15] | z-score [16] | z-score [17] | z-score [18] | z-score [19] | composite z-score [20]
1 | C[C@@H]1CC[C@H]2C(=O)NC[C@@H](O)CN2[C@H]1c1ccc(Br)cc1 | -0.179 and 0.44 | -0.856 and 0.491 | -0.141 and 0.284 | 0.211 and -0.52 | -0.239 and -0.0289 | -0.606 and 0.493 | -0.455 (inactive) and 0.104 (inactive) | -0.606 and 0.0684 | 0.0814 and -0.633 | 0.153 (inactive) and -0.285 (inactive) | -0.278 and -0.27 | -0.228 (inactive) and -0.64 (inactive) | -0.503 (inactive) and 0.138 (inactive) | -0.679 (inactive) and 0.382 (inactive) | 0.684 (inactive) and -0.27 (inactive) | -0.154 (inactive) and 0.502 (inactive) | 0.514 (inactive) and 0.669 (inactive) | -0.882 (inactive) and 0.26 (inactive) | -0.149 and 0.435 | -0.0238 and -0.102
2 | C=CCN(Cc1ccccc1)C(=O)C1N(c2ccc(CCO)cc2)C(=O)C2C(C(=O)O)C3C=CC21O3 (stereo not given) | 0.14 and -0.777 | 0.103 and 0.408 | -0.0042 and -0.474 | 0.298 and 1.04 | -0.6 and -0.438 | 0.0701 and -0.213 | 0.543 (inactive) and 0.024 (inactive) | -0.79 and 0.726 | 1.09 and 0.0787 | -1.06 (inactive) and -0.459 (inactive) | -1.09 and -0.194 | -0.627 (inactive) and -0.3 (inactive) | -0.724 (inactive) and -1.11 (inactive) | 0.79 (inactive) and 0.0901 (inactive) | 0.0279 (inactive) and 0.345 (inactive) | 0.345 (inactive) and -0.744 (inactive) | 0.522 (inactive) and 0.134 (inactive) | 0.0943 (inactive) and -0.178 (inactive) | -0.821 and -0.623 | -0.0629 and -0.365
3 | COC(=O)[C@@]1(Cc2ccccc2)[C@H]2c3cc(C(=O)N(C)C)n(C[C@H](O)CO)c3C[C@H]2CN1C(=O)c1ccccc1 | -0.876 and -0.976 | 0.318 and -0.385 | -0.76 and -1.07 | 0.112 and 0.416 | -1.95 and 0.383 | -1.04 and -0.162 | -0.0997 (inactive) and -0.187 (inactive) | -0.194 and -0.294 | -0.609 and -0.129 | -1.3 (inactive) and -0.848 (inactive) | -0.777 and -0.734 | 0.168 (inactive) and 1.78 (inactive) | -0.939 (inactive) and -0.957 (inactive) | -0.402 (inactive) and 0.547 (inactive) | 1.32 (inactive) and 0.15 (inactive) | 1.03 (inactive) and -0.204 (inactive) | 0.146 (inactive) and -0.785 (inactive) | -0.121 (inactive) and -0.352 (inactive) | -0.205 and -0.62 | 0.333 and 0.107
